This passage reports growth results from the supplement of paper PMC12494721.

Structures can show the parent of a compound that is named as a salt.

The subject of the first test is Escherichia coli IAI1. In words: growth (OD595) fold change vs plate DMSO controls (fold change (ratio)); higher = more growth. The note with it: incubation time: 27 h, anaerobic, 37 °C. Summed up:
(§1)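 After 27 h at 37 °C under anaerobic conditions, 96-well cultures in mGAM were shaken and read at 595 nm. The readings were blank-subtracted, corrected for compound background using 20 µM compound solutions in water, and converted to OD with a calibration factor of 5. Growth is defined as the fold change over the median of DMSO controls on each plate. Fold changes above 1.5 were set to NA, and each value is the mean of 2 biological replicates.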
With `COc1ccc2[nH]c([S+]([O-])Cc3ncc(C)c(OC)c3C)nc2n1` (configuration not stated) [Tenatoprazole] (20 µM), the growth stood at 1.06.

Regarding `CCCCC(=O)O[C@H]1CC[C@H]2[C@@H]3CCc4cc(O)ccc4[C@H]3CC[C@]12C` [Estradiol Valerate] (20 µM), the growth stood at 0.995.

Regarding `O=C(O)CCc1nc(-c2ccccc2)c(-c2ccccc2)o1` [Oxaprozin] (20 µM), the growth came out at 1.04. Turning to `CC(C)(C)NC[C@H](O)c1ccc(O)c(CO)c1` [Levalbuterol hydrochloride] (20 µM), the growth turned out to be 0.976.

For the compound `COc1ccc(C(=O)c2ccc(C)cc2)c(O)c1` [Mexenone] (20 µM), the growth amounted to 0.407.

The next test concerns Klebsiella aerogenes DSM 30053. Described as above. Conditions: incubation time: 27 h, anaerobic, 37 °C. The method in brief: as §1
Take `CCCSS/C(CCO)=C(/C)N(C=O)Cc1cnc(C)nc1N` [Prosultiamine] (20 µM): the growth is 0.993. With `CN(C)CCOC(c1ccccc1)c1ccccc1.Cn1c(=O)c2[nH]c(Cl)nc2n(C)c1=O` [Dimenhydrinate] (20 µM), the growth was determined as 0.954. Still for that read-out and setting: then `CCCCCCCN(CC)CCCC(O)c1ccc(NS(C)(=O)=O)cc1` (configuration not stated) [Ibutilide fumarate] (20 µM), with 1.09; and `Cc1cccc(Nc2ccncc2S(=O)(=O)NC(=O)NC(C)C)c1` [Torsemide] (20 µM), with 1; and `C=C1c2cccc(O)c2C(O)=C2C(=O)[C@]3(O)C(O)=C(C(N)=O)C(=O)[C@@H](N(C)C)[C@@H]3[C@@H](O)[C@H]12` [Methacycline hydrochloride] (20 µM), with 0.0637. Take `O=C(O)CNC(=O)C(CS)Cc1ccccc1` (configuration not stated) [Thiorphan] (20 µM): the growth was 1.05. `CCn1cc(C(=O)O)c(=O)c2cc(F)c(N3CCNCC3)nc21` [Enoxacin] (20 µM): the growth is 0.246.
